Laboratory results taken from ChEMBL document CHEMBL1201862, “PubChem BioAssay data set” (2004).
Hit rate of the full screen: of about 57,000 sequences, about 2,500 (4.4%) were called active. No stated cut-off is given here; in the data, active = GI50 up to about 1.1 µM and inactive = higher. These entries were drawn from the full list. Entries with a potency or affinity are not part of this list.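 Dose response: 5 concentrations. Exposure: 48 h. Format: 96-well plates. Endpoint: linear interpolation; highest concentration if not reached. The concentration for 50% growth inhibition is given as GI50.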

system: UACC-257; assay: NCI tumour cell line growth inhibition, 48 h

Row | Substance | GI50
1 | [Bis(aminomethyl)dimethylsilane]dichloroplatinum (II), CHEMBL2146201 | 45.7 µM
2 | [Bis(aminomethyl)ethylmethylsilane]tetrachloroplatinum(IV), CHEMBL2146192 | 3.3 µM
3 | [Bis(aminomethyl)tetramethylenesilane]dichloropaltinum(II), CHEMBL2146205 | 59.7 µM
4 | [Bis(aminomethyl)dimethylsilane]tetrachloroplatinum(IV), CHEMBL2146190 | 15.1 µM
5 | CISPLATIN, CHEMBL11359 | 4.09 µM
6 | [Bis(aminomethyl)pentamethylenesilane]dichloropaltinum(II), CHEMBL2146202 | 6.81 µM
7 | cis-Bis[[(trimethylsilyl)methyl]amino]tetrachloroplatinum(IV), CHEMBL2146191 | 5.31 µM
8 | [Bis(aminomethyl)pentamethylenesilane]tetrachloropaltinum(IV), CHEMBL2146204 | 7.19 µM
9 | mu-(1,7-nanodiamine-N,N')bis-(cis-aminedichloroplatimum (II)), CHEMBL2146215 | 20.1 µM
10 | [Bis(aminomethyl)diethylsilane]tetrachloroplatinum(IV), CHEMBL2146203 | 4.79 µM
11 | [Bis(aminomethyl)tetramethylenesilane]tetrachloropaltinum(IV), CHEMBL2146189 | 16.4 µM
